PubChem BioAssay AID651768 (National Center for Advancing Translational Sciences (NCATS), 2012)
About 1,700 (0.47%) of roughly 360,000 compounds were called active. Roughly 2% stayed inconclusive and do not appear here. Calls come from the whole dose curve; as a rule, active = well fitted inhibition curve with a large enough effect; inconclusive = small, poorly fitted or top-dose-only effect; inactive = no such curve, though single readings can be large or run the other way. The entries come from a sample that favours actives as a whole.

Target: Bifunctional 3'-5' exonuclease/ATP-dependent helicase WRN (Homo sapiens) (UniProt Q14191)
Sequence (Q14191 whole entry, looked up): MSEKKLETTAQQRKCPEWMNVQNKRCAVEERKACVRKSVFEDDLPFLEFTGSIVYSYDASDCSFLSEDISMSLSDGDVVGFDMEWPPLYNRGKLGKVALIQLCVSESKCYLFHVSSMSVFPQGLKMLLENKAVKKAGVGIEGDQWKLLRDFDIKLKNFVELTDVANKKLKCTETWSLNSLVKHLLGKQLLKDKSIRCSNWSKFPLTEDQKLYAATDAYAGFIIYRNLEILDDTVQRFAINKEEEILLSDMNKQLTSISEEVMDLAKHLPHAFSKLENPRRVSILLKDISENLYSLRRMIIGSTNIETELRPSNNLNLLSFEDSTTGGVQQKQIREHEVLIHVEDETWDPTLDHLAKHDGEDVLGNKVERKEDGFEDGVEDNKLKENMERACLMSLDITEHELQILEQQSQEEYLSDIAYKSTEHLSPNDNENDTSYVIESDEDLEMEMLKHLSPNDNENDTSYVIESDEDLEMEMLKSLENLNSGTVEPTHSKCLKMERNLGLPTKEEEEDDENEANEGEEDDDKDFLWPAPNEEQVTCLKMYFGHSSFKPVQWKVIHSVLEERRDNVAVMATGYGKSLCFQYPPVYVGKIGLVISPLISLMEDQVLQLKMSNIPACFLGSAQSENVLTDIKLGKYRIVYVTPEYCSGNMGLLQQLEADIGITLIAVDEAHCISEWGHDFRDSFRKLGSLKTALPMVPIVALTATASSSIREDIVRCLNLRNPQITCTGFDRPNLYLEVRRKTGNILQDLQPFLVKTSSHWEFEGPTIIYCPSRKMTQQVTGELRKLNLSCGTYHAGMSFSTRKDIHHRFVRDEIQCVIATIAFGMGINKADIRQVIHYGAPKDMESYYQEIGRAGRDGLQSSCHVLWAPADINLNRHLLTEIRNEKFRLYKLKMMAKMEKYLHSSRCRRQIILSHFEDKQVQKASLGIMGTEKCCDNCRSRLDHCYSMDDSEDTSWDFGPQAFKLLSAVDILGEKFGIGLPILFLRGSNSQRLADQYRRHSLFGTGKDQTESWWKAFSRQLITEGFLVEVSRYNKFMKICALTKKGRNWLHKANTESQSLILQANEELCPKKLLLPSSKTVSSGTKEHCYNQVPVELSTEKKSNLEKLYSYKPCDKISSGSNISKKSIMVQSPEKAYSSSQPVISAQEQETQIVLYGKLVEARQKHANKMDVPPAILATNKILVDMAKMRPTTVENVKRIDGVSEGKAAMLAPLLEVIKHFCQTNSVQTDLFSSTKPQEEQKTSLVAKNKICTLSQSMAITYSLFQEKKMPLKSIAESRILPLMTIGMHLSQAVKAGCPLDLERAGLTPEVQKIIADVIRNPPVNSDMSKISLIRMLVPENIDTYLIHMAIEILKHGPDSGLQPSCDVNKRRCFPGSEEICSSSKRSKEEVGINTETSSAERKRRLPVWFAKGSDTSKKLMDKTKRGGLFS
Assay: qHTS for Inhibitors of WRN Helicase; note: nearly all actives have a fitted effect of over 55% in size
Settings: WRN helicase unwinding, fluorescent forked duplex, kinetic; series mostly up to 114 µM; activity change, negative = inhibition: at the top concentration
Summary of the method: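 Enzyme (20 nM final) and test compound sit together 15 min at room temperature before substrate addition. Substrate is a single-forked duplex oligonucleotide (100 nM) labelled with fluorophore and quencher, with 2 mM ATP; helicase unwinding raises red fluorescence, read kinetically.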
% is set by controls: 0 for no effect and ±100 for the full control effect; potency is the fitted concentration of half-maximal effect.

Compound | activity change, negative = inhibition | Potency
CC1=CC2=NC(=O)CC(C)(C(=O)N(CC(=O)NC(C)(C)C)Cc3ccccc3)N2C=C1 (configuration not stated) | -0.725% (inactive) | 
CCCNC(=O)C1(C)CCCN(Cc2cccc(C(F)(F)F)c2)C1 (configuration not stated) | 1.01% (inactive) | 
O=C(c1ccccc1)c1ccc(OC(=O)N2CCCC2)cc1 | 1.88% (inactive) | 
N#Cc1ccc(-c2nc3c(Cl)cc(C(F)(F)F)cn3c2Cc2ccccc2C(F)(F)F)cc1 | 0.352% (inactive) | 
CN(C(=O)COC(=O)c1cc(-c2ccco2)nc2ccccc12)C1CCS(=O)(=O)C1 (configuration not stated) |  | 31.6 µM (active)
CCCCOc1ccc(Cl)cc1CSc1nncn1N | 3.38% (inactive) | 
Cn1sc(=O)c2cc(S(=O)(=O)NC3CC3)ccc21 |  | 44.7 µM (active)
CCOC(=O)c1c(NC(=O)CSc2nnc(CN3CCOCC3)n2C)sc2c1CCCC2 | -0.021% (inactive) | 
O=C(/C=C/c1cccs1)NCc1cccnc1 | 1.39% (inactive) | 
Cc1ccnc(SC2CC(=O)N(c3ccccc3)C2=O)n1 (configuration not stated) | -4.59% (inactive) | 
Cc1ccc(S(=O)(=O)N(c2cccc(C)c2)C2CCS(=O)(=O)C2)cc1 (configuration not stated) | 5.52% (inactive) | 
COc1cccc(NCCC(=O)c2cccc([N+](=O)[O-])c2)c1 | -18% (inactive) | 
O=C(Nc1ccccc1)c1nnsc1S(=O)(=O)c1ccc(Cl)cc1 |  | 44.7 µM (active)
C#CCOCCOCCOCCNc1nc(N2CCN(C(=O)CCCCCCCCCCNC(=O)Cn3cc(CCCCCN)nn3)CC2)nc(N2CCN(C(=O)CCCCCCCCCCNC(=O)[C@H](CO)n3cc(CCCSC)nn3)CC2)n1 |  | 31.6 µM (active)
CCN(CC)CCOc1ccc2c(c1)C(=NNC(=O)c1ccccn1)c1cc(OCCN(CC)CC)ccc1-2 |  | 35.5 µM (active)
C#CCOCCOCCOCCNc1nc(N2CCN(C(=O)CCCCCCCCCCNC(=O)[C@H](CCCCN)n3cc(C)nn3)CC2)nc(N2CCN(C(=O)CCCCCCCCCCNC(=O)[C@H](CO)n3cc(CCCSC)nn3)CC2)n1 |  | 50.1 µM (active)
CCCCN1C(=O)/C(=C(/C#N)C(N)=O)c2ccccc21 | 23.5% (inactive) | 
COc1ccc(OC)c(/C=N/NC(=O)c2ccc[n+](CC(=O)c3ccccc3)c2)c1 | -1.88% (inactive) | 
CCc1cc(C(c2ccccc2OC)N2CCOCC2)c(NC(=O)c2ccccc2)s1 (configuration not stated) | -6.56% (inactive) | 
O=C(Nc1ccccc1C(=O)NCCCn1ccnc1)c1ccc(Cl)cc1Cl | -10.2% (inactive) | 
CCN1CCC2(CC1)N=C(c1ccc(F)cc1)C(=S)N2C(=O)c1ccc(C)cc1 | -10.9% (inactive) | 
CN(C(=O)COC(=O)Cc1ccccc1[N+](=O)[O-])C1CCS(=O)(=O)C1 (configuration not stated) | -0.143% (inactive) | 
COC1=CCC2([N+](=O)[O-])CN(CC(=O)O)CC1([N+](=O)[O-])C2 (configuration not stated) | -3% (inactive) | 
CN1C=CC=C/C1=C1\SC(=S)N(Cc2ccccc2)C1=O | -16.5% (inactive) | 
Nc1nc2ncccn2c1-c1ccccc1 | -10.4% (inactive) | 
COC(=O)C[C@H]1C=C[C@H](NC(=O)c2ccc(F)cc2)[C@@H](CO)O1 | -3.28% (inactive) | 

Compound | activity change, negative = inhibition | Potency
O=C(/C=C/Sc1ncn[nH]1)c1ccc(Cl)cc1 |  | 35.5 µM (active)
COc1ccc(CS(=O)/C(Cl)=C(/Cl)C(=O)Nc2ccc(OC)nc2)cc1 (configuration not stated) |  | 17.8 µM (active)
Cc1ccc(NC(=O)Cn2sc3ccccc3c2=O)cc1 | 0.388% (inactive) | 
CC(C)CCN1C(=O)c2ccc(C(=O)Nc3cccc(S(N)(=O)=O)c3)cc2C1=O | -16.1% (inactive) | 
FC(F)(F)C1CCCN(c2nsc3ccccc23)C1 (configuration not stated) |  | 22.4 µM (active)
CCCCCc1c(-c2ccc(OC)c(OC)c2)ncn1CCc1ccccc1OC | -2.28% (inactive) | 
Cc1ccccc1NC(=O)Cn1c(=O)n(CC2CCCO2)c(=O)c2ccccc21 (configuration not stated) | 1.69% (inactive) | 
CCCCCNC(=O)C1C(=O)Nc2ccccc2C(=O)N1C(C)(C)C (configuration not stated) | 4.68% (inactive) | 
Cc1ccccc1N/C(SCc1ccc(Cl)cc1)=C(/C#N)C(N)=O | -14.6% (inactive) | 
CCCC1(C(=O)OC)NC(c2ccco2)C2C(=O)N(C)C(=O)C21 (configuration not stated) | 7.98% (inactive) | 
O=C1CSC(=S)N1/N=C/c1ccc(O)c([N+](=O)[O-])c1 |  | 79.4 µM (active)
CC(C(=O)Nc1ccc(O)c(C(=O)O)c1)N1C(=O)/C(=C/c2cccs2)SC1=S (configuration not stated) | -16.7% [at 11.6 µM] (inactive) | 
Nn1c(SCC(=O)Nc2nccs2)nnc1-c1ccco1 | -5.77% (inactive) | 
CSc1c(SCc2ccccc2)cnn(Cc2ccccc2)c1=O | -22.2% [at 57.1 µM] (inactive) | 
O=C1c2cccc3cccc(c23)C(=O)N1CCCCCc1n[nH]c(=S)o1 |  | 100 µM (active)
COc1ccc(/C=C2/C(=O)N(c3ccccc3)N=C2C)c(OC)c1 | -30.6% [at 11.6 µM] (inactive) | 
O=C(c1cc(C2CCCCN2S(=O)(=O)c2ccccc2)on1)N1CCOCC1 (configuration not stated) | -1.79% (inactive) | 
Cc1cc(C)c(S(=O)(=O)N2C=CC(C(F)(F)F)=NCC2)c(C)c1 | 0.503% (inactive) | 
COc1cc(/C=N/NC(=O)c2cccnc2)ccc1OC(=O)c1cccc(Br)c1 | -19.9% (inactive) | 
O=C(c1ccc(Cl)c(S(=O)(=O)N2CCCCCC2)c1)N1CCN(c2ccc(O)cc2)CC1 | 1.3% (inactive) | 
COC(=O)[C@@]12C[C@@H](CC(=O)NCc3cccc(C(F)(F)F)c3)C(=O)N(Cc3ccco3)C1=CCC(C)(C)C2 | -8.06% (inactive) | 
COc1ccc(NCc2nnc(SCc3ccccc3)n2-c2ccc(OC)cc2)cc1 | -8.11% (inactive) | 
COC(=O)C1=C(C(=O)OC)[C@@H]2N(C)c3ccccc3[C@@]23C[C@@H](C(=O)OC)N(C(=O)c2ccco2)C3=N1 | 2.76% (inactive) | 
COc1ccc(C(CNC(=O)COc2ccc([N+](=O)[O-])cc2)N2CCCCC2)cc1 (configuration not stated) | -1.35% (inactive) | 
CCN(CC)C(=O)C1=C(C)N(Cc2ccc(OC)cc2)C(=O)C(CC(=O)NCc2ccco2)C1 (configuration not stated) | 0.799% (inactive) | 
c1ccc(-n2cccc2)c(N2CCCCC2)c1 | 5.84% (inactive) | 

Compound | activity change, negative = inhibition | Potency
Cc1cccc(N2CC(C)Cn3c2nc2c3c(=O)n(CC(=O)OCc3ccccc3)c(=O)n2C)c1 (configuration not stated) | -4.82% (inactive) | 
COCCN1C(=O)c2oc3c(C)cc(C)cc3c(=O)c2C1c1cccc(O)c1 (configuration not stated) | -6.21% (inactive) | 
C=C(C)C(=O)Nc1cccc(C2=NOC3(C2)C[C@H](C(N)=O)N(C(=O)C(c2ccccc2)c2ccccc2)C3)c1 (some centres not stated) |  | 50.1 µM (active)
CCOc1cnc(C(=O)NNC(=O)c2ccccc2Br)o1 | -11.3% (inactive) | 
Cc1ccccc1-n1nc(C)c2c1N=C1C(Cl)=CC(Cl)=CN1C2c1ccc(C(=O)O)cc1 (configuration not stated) | -9.87% (inactive) | 
COc1cccc(/C=N/Nc2ccc(S(=O)(=O)Nc3ccccc3C(=O)O)cc2[N+](=O)[O-])c1O |  | 39.8 µM (active)
COc1cc(OC)cc(C2=Cc3ccccc3C(CC(=O)c3ccco3)N2c2ccc(-c3cnc(OC)nc3)cc2)c1 (configuration not stated) | -4.91% (inactive) | 
Cn1ccc(=Nc2ccc(NC(=O)c3ccc(N=c4ccn(C)c5ccc([N+](=O)[O-])cc45)cc3)cc2)cc1 |  | 39.8 µM (active)
CCCCOCCCNC(=O)C[C@@H]1C[C@@]2(C(=O)OCC)CCCC=C2N(CCC2=CCCCC2)C1=O | -5.97% (inactive) | 
O=C(CCS(=O)(=O)c1ccc(Br)cc1)NCCc1ccc(Cl)cc1 | -8.96% [at 11.6 µM] (inactive) | 
CC(=O)Nc1ccc(Nc2c([N+](=O)[O-])cc(S(C)(=O)=O)cc2[N+](=O)[O-])cc1 | -3.38% (inactive) | 
CCOC(=O)[C@]12CCCC=C1N(CCC1=CCCCC1)C(=O)[C@H](CC(=O)NCCCCc1ccccc1)C2 | -1.56% (inactive) | 
C/C=C\C=C\C(=O)N1CC2(CC(c3cccc(NC(=O)/C(C)=C\C)c3)=NO2)C[C@H]1C(N)=O (some centres not stated) | -13.3% [at 11.6 µM] (inactive) | 
COc1ccc2ccn(C)c2c1 | -28.2% (inactive) | 
Cc1ccc(C2(c3ccc(C)cc3)NC(=O)N(Cc3c(C)noc3C)C2=O)cc1 | -0.858% (inactive) | 
Cc1cccc(C)c1NC(=O)C(c1cccc2ccccc12)n1c(=O)c(-c2ccco2)nc2ccccc21 (configuration not stated) | -2.69% (inactive) | 
COC(=O)CCCCC1=CCC2C(=O)C=C(O)C2C1 (configuration not stated) |  | 50.1 µM (active)
O=C1C=CC(=O)N1c1ccc(N2CCCCC2)cc1 |  | 39.8 µM (active)
O=C(c1ccccc1)c1cc(-c2ccccn2)c(N2CCOCC2)s1 | 1.8% (inactive) | 
O=C(CCCCCn1c(=S)[nH]c2ccsc2c1=O)NC1CCCCC1 | 1.73% (inactive) | 
COc1ccc(OC)c(NC(=O)C2(C)CCN2C(=O)Cc2ccccc2)c1 (configuration not stated) | -1.59% (inactive) | 
O=C(Cc1ccc([N+](=O)[O-])cc1)N/N=C/c1ccco1 | 2.17% (inactive) | 
O=c1[nH]oc(O)c1-c1ncc(C(F)(F)F)cc1Cl | -5.42% (inactive) | 
COC(=O)CN1C(=O)N/C(=C/c2ccc(OC)c(C)c2OC)C1=O | -4.64% (inactive) | 
CCCCSc1nnc2c(n1)OC=Nc1ccccc1-2 | 1.18% (inactive) | 
